High-throughput results from PubChem.
An excerpt weighted towards active compounds, which were near 19% of everything screened.
HT1080 IDH1KD tx: toxicity to HT-1080 IDH1 knockdown cells (counter line) | HT-1080 IDH1 knockdown viability, ATP luminescence, 48 h | Potency, µM (doses to about 46.1 µM), inactives show at the top dose activity, negative = toxicity, usual class: cytotoxic | 360,000 compounds, 2% hits | AID 686971;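 note: potency is the fitted concentration of half-maximal effect; 0% = DMSO wells and -100% = cell-free medium wells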
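Assay cells: HT-1080 with IDH1 knockdown, 750 per well, RPMI/5% FBS. Exposure: 48 h at 37 °C following 2 h pre-incubation. Read: CellTiter-Glo luminescence; fitted concentration-response, curve class assigned.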
HT1080-NT tox: kills 2HG-producing HT-1080-NT fibrosarcoma cells; Potency, µM (series often up to 46.1 µM), for the others: top-dose activity, negative = less viability, usual class: cytotoxic; 360,000 compounds, 1.6% hits; HT-1080-NT fibrosarcoma viability, CellTiter-Glo ATP luminescence, 48 h;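 note: NT is the 2HG producing partner of a matched IDH1 knockdown line; potency is the fitted concentration of half-maximal effect; 0% = DMSO-treated cells and -100% = media-only wells without cells; nearly all actives have a fitted effect of over 55% in size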
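Viability by CellTiter-Glo luminescence after 48 h compound exposure at 37C of HT-1080-NT cells (750/well, RPMI, 5% FBS). % activity scaled between DMSO wells and medium-only wells, then curve-fitted and categorized by curve class.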
IL1B secr inh: blocks inflammasome-driven IL-1 beta release; activity change, % at 57.5 µM; THP-1 LPS/ATP IL-1B secretion, AlphaLISA, 16 h; active compounds read low; AID 743279; 360,000 compounds, 4.7% hits; in the data active = activity change below about -50%; inconclusive = mostly about -30% to -49%
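Secreted IL-1B measured by AlphaLISA bead assay after 16 h compound exposure of THP-1 cells; compounds (final up to 57.5 uM) added 1 h before LPS (250 ng/mL) and ATP (1.25 mM) stimulation; lower signal means less secretion.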
DT40 TDP1 no CPT: qHTS for Inhibitors of human tyrosyl-DNA phosphodiesterase 1 (TDP1): qHTS in cells in absence of CPT; DT40 Tdp1-/- hTDP1 cells, no CPT, ATP luminescence, 48 h; Potency, µM (doses to about 46.2 µM), for inactives: at the top dose activity change, negative = growth inhibition, hits mostly inhibitors; AID 686978, 2013; 420,000 compounds, 15% hits; note: potency is the fitted concentration of half-maximal effect; nearly all actives have a fitted effect of over 55% in size
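Seeded 400 DT40-hTDP1 cells/well (vehicle DMSO, no 20 nM CPT); pinned compounds; ≥48 hr at 37 °C; CellTiter-Glo luminescence as viability measure.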
TDP1 cell CPT: DT40-hTDP1 cell growth loss with CPT. chicken DT40 Tdp1-/-;hTDP1 cells + 20 nM CPT, ATP luminescence, 48 h. Potency, µM (titrated, usually from 46.2 µM), inactives show at the highest dose activity change, negative = growth inhibition, actives largely listed as inhibitors. 420,000 compounds, 12% hits. AID 686979; note: potency is the fitted concentration of half-maximal effect; nearly all actives have a fitted effect of over 55% in size
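Chicken DT40 Tdp1-/- cells complemented with human TDP1, 400 cells/well, exposed to compounds plus 20 nM camptothecin for at least 48 h at 37 C; viability read as ATP content by CellTiter-Glo luminescence.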
Numbers without * were called inactive; ! = not confirmed by another sample; [ ] = another dose, or the depositor's remark. Unless noted, calls come from the whole dose curve; as a rule, active = well fitted curve in the direction sought with a large enough effect; inconclusive = small, poorly fitted or top-dose-only effect, or another doubt; inactive = no such curve, though single readings can be large; an effect the other way counts as inactive or inconclusive. Unless noted, % is set by controls: 0 for no effect and ±100 for the full control effect.

COc1ccc(-c2nc(CN3C(=O)CN=C(c4ccccc4)c4ccccc43)c(C)o2)cc1 was read as DT40 TDP1 no CPT 18µM* and TDP1 cell CPT inconclusive.
For O=C1NCN(c2ccccc2)C12CCN(C(c1ccccc1OC(F)(F)F)c1nnnn1Cc1ccccc1)CC2 (centres undefined) the results were HT1080 IDH1KD tx 2%, HT1080-NT tox 9%, IL1B secr inh 0, DT40 TDP1 no CPT -86% and TDP1 cell CPT inconclusive.
Screening CCOc1ccc(CCNC(=O)c2cc3c(-c4ccc(OC)c(OC)c4)nn(C)c3s2)cc1OCC returned DT40 TDP1 no CPT 3.7µM* and TDP1 cell CPT 4.1µM*.
For CCOC(=O)C1CCN(/C=C2\C(=O)NC(=S)N(CC)C2=O)CC1 the results were HT1080 IDH1KD tx 9%, HT1080-NT tox -1%, IL1B secr inh -15, DT40 TDP1 no CPT 11% and TDP1 cell CPT -6%.
`O=c1[nH]c(=O)n(-c2ccc(Cl)cc2)c(O)c1C=NCCN1CCCCC1` gave HT1080 IDH1KD tx -2%, HT1080-NT tox 0%, IL1B secr inh 19, DT40 TDP1 no CPT 0% and TDP1 cell CPT -9%.
CNC(C)CCC=C(C)C (centres undefined) was read as DT40 TDP1 no CPT 15µM* and TDP1 cell CPT inconclusive.
Screening O=CN1CC2CC(C1)c1cccc(=O)n1C2 (centres undefined) returned DT40 TDP1 no CPT -5% and TDP1 cell CPT 2%.
`O=C(CN1CCCCC1c1cccnc1)c1ccccc1` (centres undefined) gave DT40 TDP1 no CPT -10%[9.04 µM] and TDP1 cell CPT 3%[9.04 µM].
Screening Cc1nnc(NC(=O)c2cccn(Cc3cccc([N+](=O)[O-])c3)c2=O)s1 returned DT40 TDP1 no CPT -5% and TDP1 cell CPT -12%.
Screening Cc1cc(C)c(NC(=O)C2CC3CCC2C3)c(C)c1 (centres undefined) returned HT1080 IDH1KD tx 5%, HT1080-NT tox 6%, IL1B secr inh 19, DT40 TDP1 no CPT inconclusive and TDP1 cell CPT 4%.
CC(=O)C1C(N2CC2)CC2C3CCC4=CC(=O)CCC4(C)C3CCC21C (centres undefined) was read as HT1080 IDH1KD tx -14%, HT1080-NT tox -1%, IL1B secr inh -61*, DT40 TDP1 no CPT 12µM* and TDP1 cell CPT 7.3µM*.
For CN1CCCC1c1cccnc1 (centres undefined) the results were HT1080 IDH1KD tx 6%, HT1080-NT tox 8%, IL1B secr inh 2, DT40 TDP1 no CPT -1% and TDP1 cell CPT 1%.
O=C(/C=C/c1ccccc1)C1C(=O)c2ccccc2C1=O was read as HT1080 IDH1KD tx -2%, HT1080-NT tox 3%, IL1B secr inh 1, DT40 TDP1 no CPT 4.6µM* and TDP1 cell CPT 3.7µM*.
Cc1nccc2c1[nH]c1ccccc12 was read as HT1080 IDH1KD tx -14%, HT1080-NT tox -19%, IL1B secr inh -26, DT40 TDP1 no CPT 24µM*! and TDP1 cell CPT inconclusive.
For COc1ccc(C2C3C=CC(C3)C2C(=O)O)cc1 (centres undefined) the results were HT1080 IDH1KD tx -1%, HT1080-NT tox 7%, IL1B secr inh 5, DT40 TDP1 no CPT -8% and TDP1 cell CPT -11%.
Screening Nc1ccc2ccc3cccc[n+]3c2c1 returned HT1080 IDH1KD tx -19%, HT1080-NT tox -18%, IL1B secr inh 39, DT40 TDP1 no CPT -11% and TDP1 cell CPT inconclusive.
Screening O=C(CF)NC(NC(=S)Nc1cccc([N+](=O)[O-])c1)C(Cl)(Cl)Cl (centres undefined) returned HT1080 IDH1KD tx 7%, HT1080-NT tox 4%, IL1B secr inh -19, DT40 TDP1 no CPT inconclusive and TDP1 cell CPT 21µM*.
